Source: PubChem BioAssay
For some assays here: Potency and affinity values are given separately. Activity calls are given as the source filed them. Unless noted, how the calls were made is not given here.

Assays:
[1] = antimalarial activity against Dd2 strain (AID 2302;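 active means growth inhibition above 50% at the single 2 µM test dose, taken to imply half-maximal potency below 2 µM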;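 further: 0% = DMSO untreated growth and 100% = chloroquine plus artemisinin killed control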); settings: P. falciparum Dd2 in RBCs, LDH growth readout, 72 h; at 2 µM; stronger effect = higher value
[2] = HepG2 cytotoxicity, primary screen, cytotoxicity control for P. falciparum antimalarial project, cell-based, ATP luminescence (AID 2303;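 active means inhibition above 50%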;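 further: 0% = DMSO wells and 100% = digitonin-killed cells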); settings: HepG2 viability, 24-48 h, at 10 µM, stronger effect = higher value
[3] = molecular target: L-lactate dehydrogenase (Plasmodium falciparum (isolate CDC / Honduras)) (UniProt Q27743); assay: PfLDH activity inhibition – cell lysate, 3D7 strain, counter-screen for P. falciparum growth inhibition project (AID 2304);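 further: 0% = vehicle and 100% = reference inhibitor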; settings: P. falciparum 3D7 crude extract, LDH APAD/NBT absorbance; at 2 µM; stronger effect = higher value
Chain of L-lactate dehydrogenase (Plasmodium falciparum (isolate CDC / Honduras)) (Q27743 whole entry, looked up): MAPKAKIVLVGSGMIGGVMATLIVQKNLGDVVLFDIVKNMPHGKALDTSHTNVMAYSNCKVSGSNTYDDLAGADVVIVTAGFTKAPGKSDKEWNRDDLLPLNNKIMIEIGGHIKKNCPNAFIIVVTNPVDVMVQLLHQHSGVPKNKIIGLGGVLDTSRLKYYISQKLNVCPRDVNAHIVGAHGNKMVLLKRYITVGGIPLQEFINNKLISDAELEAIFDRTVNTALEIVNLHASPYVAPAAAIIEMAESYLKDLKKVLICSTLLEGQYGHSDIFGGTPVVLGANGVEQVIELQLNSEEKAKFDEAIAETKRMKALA

[4] = inhibition of 3D7 malaria parasite growth – strain 3D7 (AID 2306);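 further: 0% = DMSO wells and 100% = chloroquine plus artemisinin control wells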; settings: P. falciparum 3D7 erythrocytic growth, LDH absorbance, 72 h; at 2 µM; stronger effect = higher value
[5] = molecular target: Calcium-dependent protein kinase 1 (Plasmodium falciparum (isolate 3D7)) (UniProt P62344); assay: PfCDPK1 kinase inhibitors, biochemical, TCAMS library (AID 1159585; cut-off not given, nearly all actives have IC50 up to about 0.98 µM;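 further: inhibitors leave more ATP so luminescence rises with inhibition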); settings: recombinant PfCDPK1, Kinase-Glo ATP depletion luminescence
Chain of Calcium-dependent protein kinase 1 (Plasmodium falciparum (isolate 3D7)) (P62344 whole entry, looked up): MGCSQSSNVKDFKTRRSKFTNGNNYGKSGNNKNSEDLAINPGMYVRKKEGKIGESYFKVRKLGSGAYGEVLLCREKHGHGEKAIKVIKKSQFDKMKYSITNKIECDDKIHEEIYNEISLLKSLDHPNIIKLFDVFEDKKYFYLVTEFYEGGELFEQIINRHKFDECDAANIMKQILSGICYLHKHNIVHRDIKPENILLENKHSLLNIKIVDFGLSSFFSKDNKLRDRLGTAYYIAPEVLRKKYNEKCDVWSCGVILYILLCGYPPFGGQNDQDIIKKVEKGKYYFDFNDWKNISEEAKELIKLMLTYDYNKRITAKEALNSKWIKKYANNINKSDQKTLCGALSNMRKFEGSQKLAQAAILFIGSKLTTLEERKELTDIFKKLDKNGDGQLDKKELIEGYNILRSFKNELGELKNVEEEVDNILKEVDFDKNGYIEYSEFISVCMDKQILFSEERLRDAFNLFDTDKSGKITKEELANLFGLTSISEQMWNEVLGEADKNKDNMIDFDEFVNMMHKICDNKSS

[6] = molecular target: Plasmodium falciparum protein kinase 6 (PK6, PF3D7_1337100) (UniProt Q8IDW1); assay: PfPK6 kinase inhibitors, biochemical, TCAMS library (AID 1159586); settings: recombinant PfPK6, Kinase-Glo ATP depletion luminescence
Chain of Plasmodium falciparum protein kinase 6 (PK6, PF3D7_1337100) (Q8IDW1 1-305): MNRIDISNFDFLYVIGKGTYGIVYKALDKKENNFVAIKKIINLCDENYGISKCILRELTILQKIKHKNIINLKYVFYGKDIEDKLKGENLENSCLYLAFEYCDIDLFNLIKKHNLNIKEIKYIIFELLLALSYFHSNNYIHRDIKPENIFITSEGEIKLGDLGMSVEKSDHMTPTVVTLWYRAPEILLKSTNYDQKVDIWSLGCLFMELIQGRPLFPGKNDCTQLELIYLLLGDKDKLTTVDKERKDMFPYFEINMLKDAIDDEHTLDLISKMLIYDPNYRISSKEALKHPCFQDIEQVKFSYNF

[7] = molecular target: Protein kinase 7 (PK7), Plasmodium falciparum 3D7 (PF3D7_0213400) (UniProt Q7YTF7); assay: inhibition of Plasmodium PK7 catalytic activity – biochemical, TCAMS antimalarial set, Kinase-Glo luminescence (AID 1159587); settings: recombinant PfPK7, Kinase-Glo ATP depletion luminescence
Chain of Protein kinase 7 (PK7), Plasmodium falciparum 3D7 (PF3D7_0213400) (Q7YTF7 1-343): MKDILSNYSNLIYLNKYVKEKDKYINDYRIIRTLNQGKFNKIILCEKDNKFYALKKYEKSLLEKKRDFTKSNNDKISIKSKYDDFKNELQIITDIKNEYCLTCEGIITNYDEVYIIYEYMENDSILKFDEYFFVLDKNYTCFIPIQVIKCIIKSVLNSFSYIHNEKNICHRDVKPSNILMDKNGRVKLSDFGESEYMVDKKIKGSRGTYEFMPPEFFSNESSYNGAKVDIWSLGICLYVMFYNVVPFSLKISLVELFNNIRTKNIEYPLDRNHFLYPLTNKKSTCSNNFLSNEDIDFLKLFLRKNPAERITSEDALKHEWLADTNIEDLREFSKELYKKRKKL

[8] = molecular target: Calcium-dependent protein kinase 4 (Plasmodium falciparum (isolate 3D7)) (UniProt Q8IBS5); assay: PfCDPK4 kinase inhibitors, biochemical, TCAMS library (AID 1159588; cut-off not given, nearly all actives have IC50 up to about 0.91 µM); settings: recombinant PfCDPK4, Kinase-Glo ATP depletion luminescence
Chain of Calcium-dependent protein kinase 4 (Plasmodium falciparum (isolate 3D7)) (Q8IBS5 whole entry, looked up): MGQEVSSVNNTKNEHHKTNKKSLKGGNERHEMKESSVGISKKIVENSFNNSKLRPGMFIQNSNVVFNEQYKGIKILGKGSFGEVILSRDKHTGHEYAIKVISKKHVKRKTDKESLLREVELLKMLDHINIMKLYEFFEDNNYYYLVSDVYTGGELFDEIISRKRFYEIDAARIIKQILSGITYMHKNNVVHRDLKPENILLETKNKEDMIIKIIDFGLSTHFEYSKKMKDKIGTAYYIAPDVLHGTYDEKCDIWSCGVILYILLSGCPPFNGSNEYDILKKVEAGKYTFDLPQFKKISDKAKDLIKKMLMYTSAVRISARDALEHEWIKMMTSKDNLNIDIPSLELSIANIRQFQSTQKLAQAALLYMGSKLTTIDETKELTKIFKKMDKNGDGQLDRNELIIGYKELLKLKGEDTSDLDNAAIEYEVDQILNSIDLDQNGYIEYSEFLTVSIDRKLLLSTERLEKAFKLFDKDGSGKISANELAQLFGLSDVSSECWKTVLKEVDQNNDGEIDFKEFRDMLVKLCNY

O=C(Nc1ccncc1)Nc1ccc2c(c1)CCN(C1CCC1)CC2
active: growth inhibition [4] 87%
inactive: growth inhibition [1] 4% | inhibition [2] -1% | inhibition [3] 4% | outcome [5] | outcome [6] | outcome [7] | outcome [8]

COc1ccc2nc(-c3ccc(C(=O)NCCCN4CCN(c5cc(Cl)ccc5OC)CC4)cc3)[nH]c2c1
active: growth inhibition [1] 53% | growth inhibition [4] 97%
inactive: inhibition [2] -2% | inhibition [3] 1% | outcome [5] | outcome [6] | outcome [7] | outcome [8]

CC[C@H]1CN(CCCn2c3ccccc3c3ccccc32)[C@@H](CC)CN1
active: inhibition [2] 69% | growth inhibition [4] 89%
inactive: growth inhibition [1] -3% | inhibition [3] -6% | outcome [5] | outcome [6] | outcome [7] | outcome [8]

Cc1[nH]c(C)c(-c2ccc(OCCCc3ccccn3)cc2)c(=O)c1Br
inactive: inhibition [2] -8% | inhibition [3] 5% | outcome [5] | outcome [6] | outcome [7] | outcome [8]
active: growth inhibition [1] 97% | growth inhibition [4] 98%

Cn1c(Nc2cc(C(C)(C)C)on2)nc2cc(Nc3ccnc(Nc4cccc(S(=O)(=O)N5CCOCC5)c4)n3)ccc21
active: growth inhibition [1] 96% | growth inhibition [4] 101%
inactive: inhibition [2] 32% | inhibition [3] 5% | outcome [5] | outcome [6] | outcome [7] | outcome [8]

CCC1CN(S(=O)(=O)c2ccc3c(c2)NC(=O)CC(=O)N3)c2cc(Cl)ccc2O1 (stereo not given)
active: growth inhibition [1] 65% | growth inhibition [4] 99%
inactive: inhibition [2] -9% | inhibition [3] -5% | outcome [5] | outcome [6] | outcome [7] | outcome [8]

CCOc1ccc2c(NN=Cc3ccccc3OC)cc(C)nc2c1
active: growth inhibition [1] 93% | growth inhibition [4] 99%
inactive: inhibition [2] 11% | inhibition [3] 0% | outcome [5] | outcome [6] | outcome [7] | outcome [8]

Cc1cccc(-c2nn(-c3ccccc3)c3[nH]c(=O)c(CNC4CCCC4)cc23)c1
inactive: inhibition [2] 18% | inhibition [3] -2% | outcome [5] | outcome [6] | outcome [7] | outcome [8]
active: growth inhibition [1] 97% | growth inhibition [4] 98%

CCOc1cc(C)ccc1N1CCN(CCN2CCC(NC(=O)c3ccc(-c4ccc(C#N)cc4)cc3)CC2)CC1
inactive: growth inhibition [1] 3% | inhibition [2] 9% | inhibition [3] -1% | outcome [5] | outcome [6] | outcome [7] | outcome [8]
active: growth inhibition [4] 84%

COc1ccc(C=NNc2cc(C)nc3ccc(C)cc23)c2ccccc12
inactive: inhibition [2] 28% | inhibition [3] 4% | outcome [5] | outcome [6] | outcome [7] | outcome [8]
active: growth inhibition [1] 55% | growth inhibition [4] 94%

COc1ccccc1Cn1ccnc1SCC(=O)Nc1cc(C(F)(F)F)ccc1Cl
active: growth inhibition [1] 97% | growth inhibition [4] 96%
inactive: inhibition [2] 12% | inhibition [3] 1% | outcome [5] | outcome [6] | outcome [7] | outcome [8]

CCOC(=O)C(NC(=O)c1ccc([N+](=O)[O-])o1)C(C)C (stereo not given)
inactive: growth inhibition [1] 8% | inhibition [2] -3% | inhibition [3] 0% | outcome [5] | outcome [6] | outcome [7] | outcome [8]
active: growth inhibition [4] 87%

CCOCCCn1c(=N)c(C(=O)NC(C)c2ccccc2)cc2c(=O)n3cccc(C)c3nc21 (stereo not given)
active: growth inhibition [4] 95%
inactive: growth inhibition [1] 31% | inhibition [2] 24% | inhibition [3] -4% | outcome [5] | outcome [6] | outcome [7] | outcome [8]

CC1(C)N=C(N)NC(NOCc2ccc(Cl)c(Cl)c2)=N1
inactive: growth inhibition [1] 27% | inhibition [2] 5% | inhibition [3] 2% | outcome [5] | outcome [6] | outcome [7] | outcome [8]
active: growth inhibition [4] 96%

CN(C)CCOc1ccc(-c2cc(-c3ccncc3)c(-c3ccc(Cl)c(O)c3)[nH]2)cc1
active: growth inhibition [1] 100% | growth inhibition [4] 98%
inactive: inhibition [2] 25% | inhibition [3] -2% | outcome [5] | outcome [6] | outcome [7] | outcome [8]

CCc1c(C)nc(-n2nc(C)cc2NC(=O)c2cccc3ccccc23)[nH]c1=O
inactive: inhibition [2] 39% | inhibition [3] 1% | outcome [5] | outcome [6] | outcome [7] | outcome [8]
active: growth inhibition [1] 89% | growth inhibition [4] 98%

COc1ccc2nccc([C@@H](O)CN3CCC(NC(=O)/C=C/c4cccc(NC(C)=O)c4)CC3)c2c1
active: growth inhibition [1] 60% | growth inhibition [4] 90%
inactive: inhibition [2] 5% | inhibition [3] 0% | outcome [5] | outcome [6] | outcome [7] | outcome [8]

Cc1cccc2[nH]c(-c3ccc(-c4ccc(NC(=O)Nc5ccsc5)cc4)cc3)nc12
inactive: inhibition [2] 49% | inhibition [3] 5% | outcome [5] | outcome [6] | outcome [7] | outcome [8]
active: growth inhibition [1] 70% | growth inhibition [4] 101%

Cc1cc(N2CCCC2)nc(Nc2ccc(NC(=O)c3ccc(Br)o3)cc2)n1
active: growth inhibition [1] 57% | growth inhibition [4] 99%
inactive: inhibition [2] 17% | inhibition [3] 0% | outcome [5] | outcome [6] | outcome [7] | outcome [8]

COCn1ccc2c3c(N)nc(N)nc3ccc21
inactive: growth inhibition [1] 1% | inhibition [3] 6% | outcome [5] | outcome [6] | outcome [7] | outcome [8]
active: inhibition [2] 63% | growth inhibition [4] 88%

COc1ccc(C2CCN(CCN3CCC(NC(=O)c4cccc(-c5ccncc5)c4)CC3)CC2)c(OC)c1
active: growth inhibition [4] 94%
inactive: growth inhibition [1] 24% | inhibition [2] 7% | inhibition [3] -6% | outcome [5] | outcome [6] | outcome [7] | outcome [8]

COCCN1CCC(CNCC(C)(C)c2nc(-c3ccc(Cl)c(O)c3)c(-c3ccncc3)[nH]2)CC1
inactive: growth inhibition [1] 2% | inhibition [2] -15% | inhibition [3] -1% | outcome [5] | outcome [6] | outcome [7] | outcome [8]
active: growth inhibition [4] 102%

O=C(NC1CC1)c1cnc(N2CCC(Cc3ccccc3)CC2)c(Cl)c1
inactive: inhibition [2] 10% | inhibition [3] -2% | outcome [5] | outcome [6] | outcome [7] | outcome [8]
active: growth inhibition [1] 96% | growth inhibition [4] 96%

c1cncc(NCc2ccc(-c3cc4ccncc4cc3OC3CCNCC3)s2)c1
inactive: growth inhibition [1] 19% | inhibition [2] 4% | inhibition [3] 2% | outcome [5] | outcome [6] | outcome [7] | outcome [8]
active: growth inhibition [4] 100%

C=CCN(C(=O)c1ccc(Cl)c([N+](=O)[O-])c1)c1nc(-c2ccccc2)cs1
active: growth inhibition [1] 99% | growth inhibition [4] 100%
inactive: inhibition [2] -13% | inhibition [3] -6% | outcome [5] | outcome [6] | outcome [7] | outcome [8]

O=C(Nc1ccc(-c2nc3ccccc3[nH]2)cc1)c1ccc(Cl)s1
inactive: growth inhibition [1] 34% | inhibition [2] 16% | inhibition [3] 4% | outcome [5] | outcome [6] | outcome [7] | outcome [8]
active: growth inhibition [4] 99%

CCCCCCNCCOc1ccc(-c2nc(-c3ccccc3)c(-c3ccccc3)[nH]2)cc1
active: growth inhibition [4] 98%
inactive: growth inhibition [1] 39% | inhibition [2] 14% | inhibition [3] -4% | outcome [5] | outcome [6] | outcome [7] | outcome [8]

CN1CCCN(Cc2cccc(-c3ccc(NS(=O)(=O)c4cccc5cccnc45)cc3)c2)CC1
inactive: inhibition [2] 44% | inhibition [3] 2% | outcome [5] | outcome [6] | outcome [7] | outcome [8]
active: growth inhibition [1] 87% | growth inhibition [4] 100%

COc1cccc(-c2ccc(C(=O)NC3CCN(Cc4ccc(N(C)C)cc4)CC3)s2)c1
active: growth inhibition [4] 81%
inactive: growth inhibition [1] 20% | inhibition [2] 8% | inhibition [3] -1% | outcome [5] | outcome [6] | outcome [7] | outcome [8]

CCC1CN2CCc3cc(OC)c(OC)cc3C2CC1CC1NCCc2cc(OC)c(OC)cc21 (stereo not given)
active: growth inhibition [1] 98% | growth inhibition [4] 103%
inactive: inhibition [2] 42% | inhibition [3] -3% | outcome [5] | outcome [6] | outcome [7] | outcome [8]

NC(N)=NCC=C(c1ccccc1)c1ccccc1
inactive: inhibition [2] 9% | inhibition [3] 1% | outcome [5] | outcome [6] | outcome [7] | outcome [8]
active: growth inhibition [1] 83% | growth inhibition [4] 94%

Cc1cc(C(=O)Nc2ccc3c(c2)CCN3C2CCN(Cc3cc(F)cc(F)c3F)C2)no1 (stereo not given)
active: growth inhibition [1] 96% | growth inhibition [4] 95%
inactive: inhibition [2] -5% | inhibition [3] 0% | outcome [5] | outcome [6] | outcome [7] | outcome [8]

CSc1c(CNCCCNc2cc(=O)c3ccccc3[nH]2)[nH]c2ccccc12
inactive: growth inhibition [1] 21% | inhibition [2] 0% | inhibition [3] 2% | outcome [5] | outcome [6] | outcome [7] | outcome [8]
active: growth inhibition [4] 87%

COC(=O)c1ccc2nc(-c3ccc(C(=O)NC4CCN(Cc5ccccc5)CC4)s3)[nH]c2c1
active: growth inhibition [1] 71% | growth inhibition [4] 99%
inactive: inhibition [2] -7% | inhibition [3] -4% | outcome [5] | outcome [6] | outcome [7] | outcome [8]

CCC(NC(=O)c1ccccc1NC(=O)c1ccc(C)cc1)C(=O)OC (stereo not given)
inactive: inhibition [2] -4% | inhibition [3] 3% | outcome [5] | outcome [6] | outcome [7] | outcome [8]
active: growth inhibition [1] 86% | growth inhibition [4] 95%

NCCCNc1nccc(N2CCc3ncnc(Nc4ccc(OCc5cccc(F)c5)c(Cl)c4)c3C2)n1
inactive: inhibition [2] 18% | inhibition [3] 0% | outcome [5] | outcome [6] | outcome [7] | outcome [8]
active: growth inhibition [1] 93% | growth inhibition [4] 98%

O=C(Cn1c(CCc2cccc(F)c2F)nc(=O)c2ccccc21)N(CCCN1CCCC1)Cc1ccc(-c2ccc(C(F)(F)F)cc2)cc1
active: growth inhibition [1] 80% | inhibition [2] 54% | growth inhibition [4] 101%
inactive: inhibition [3] 4% | outcome [5] | outcome [6] | outcome [7] | outcome [8]

CN1CCCC1CNS(=O)(=O)c1ccc(C(=O)NCC2CC2)cc1 (stereo not given)
active: growth inhibition [4] 91%
inactive: growth inhibition [1] -7% | inhibition [2] 17% | inhibition [3] -1% | outcome [5] | outcome [6] | outcome [7] | outcome [8]

Cc1noc(C)c1-c1cccc(CNCc2cccc(-c3ccc(-c4nc5c(C)cccc5[nH]4)s3)c2)c1
active: growth inhibition [1] 75% | growth inhibition [4] 102%
inactive: inhibition [2] 22% | inhibition [3] 1% | outcome [5] | outcome [6] | outcome [7] | outcome [8]

c1ccc(Oc2ccc(Nc3ccnc4ccc(-c5ccccn5)cc34)cc2)cc1
inactive: growth inhibition [1] 10% | inhibition [2] 4% | inhibition [3] -5% | outcome [5] | outcome [6] | outcome [7] | outcome [8]
active: growth inhibition [4] 80%
